# Whole data set: some 4,500 sequences, median “median log2 fold change of GCK-ALFA target abundance (FLAG IP / Myc IP barcode read proportion)” near 0.078, cut for the lowest 2% near -0.6. This is one part of a sample in which the lowest values are shown more often than they occur.
# B1: GBRAP_125_2963 (protein)
# chain: SEEEDLKALATLAKALGFDEDDVAEAVELARKFGIKNTVIALFLAEGYEEVAELVEKLTEEEVREVLKELAKEIEANPDLTPEEVVELAKKLLEKKIAKK
# B2: GBRAP_39_5686 (protein)
# chain: EEEEENEDVVSYLEGLAAKYLYETGKSLEEAFEEAKKILLKLAEEHPELKELIEKLIELAEKKGEEAKLALIGIAVLVKQGTPLEEIKENIEKVIAYFES
# B3: GBRAP_39_5685 (protein)
# chain: EEEEEDENVVSYLEGLAAARLYETGKSLEELFEEAKKILKALAKEEPELKELIEELIELAEKKGDEAKLALIGIAVLVEEGTPLEEIKENIEKVINYFKK
# B4: GBRAP_125_3124 (protein)
# chain: AEAQALADLAAVLKALGFDDEDVAEAVELAAAHSIRGTLYAALLALGDEEGADLVAKLTEEQTKEVVAAVNAWLKAHPDATPEEVKEKLLALLKEAVAAS
# B5: GBRAP_160_4816 (protein)
# chain: MEKVEELLKEAEEDLLDTAEASKDLPIEDRAALLRAEGYTSILELKEELNLSDETEDKLVAIVDELVARLLANPDLTPEEVLALVKEAYEKMKKIVLEEA
# B6: GBRAP_11_2768 (protein)
# chain: KKEELKKAAELAEKAAKTVEKLLKEGVDNEELLKEIEELLKELKKLTEKYGNEDMKKLVKIAEELLEEIKKDPENAEEYAKELKATLDVLAGQYLLEAEE
# B7: GBRAP_128_3156 (protein)
# chain: SVEEVRKKTRELLEKIKESDDETARELARELFELIGTLSPEEAEAAVEVILERLPELSEEKLEILADVAREMMPKYDPYKANLLAEVEVEALNEAEELEE
# B8: GBRAP_160_4781 (protein)
# chain: SEKKEKLKKAIEEAAKEIKEAIDTESPEQVLTVVRGEGGDILQEAEELGIDNEEALEGLDKGIKELEAAMKAAADASPEEKKAIVDKAKEKMIETLDKLT
# B9: GBRAP_52_5905 (protein)
# chain: MRARLRADLEEIIAAVRAGDLEAARAKARELAETYDDEELELAAEELAALVLEAPREDLPAWWRTAEIIAEALEEAGRDEVLADLVLSRTAAAIHEVLQR
# B10: GBRAP_184_5056 (protein)
# chain: MIHEKVIKAETLEELEEKLEELEEELKDFKGELIVHVEIPEFTEEMIELIIERLKRILENGYVSSVTLGLDGKMSEEVVDLAIKLADEAGIKLVIALEEE
# B11: GBRAP_14_3829 (protein)
# chain: MEEIEAVIEEAREDLIELFEEIVPEKAEELAEAVEEVFEELKRRIKETGNVEEAIEEARERLKEEAKKILADEPEEIRNLVLAAIDIEFAELEEEIEELL
# B12: GBRAP_160_4075 (protein)
# chain: SKETEELKKEIKEIAEEAIEFIKESNLENQIAIAEMMAGDILMLVFEAPFISDEDEERIDKILDKYVELLKENKDWSLEEKEEIIKEMAEEVIKEVEKAS
# B13: GBRAP_11_2853 (protein)
# chain: KKEKLKEIAELAEEAIKLLEELLKKGVDDEELQKKILEKLKELLELVKKYLDEADVKLAEYALESFEKSLKDPENAEEYVNEALAFLRVLLGNVLLEIDE
# B14: GBRAP_78_6627 (protein)
# chain: EVEELLEKALEKVEEAAKLATKIPSEKAIDILDELIDAFEYLEEAIEEGGDLEKIEKALKELKKALELIKEQNDPKLEPLKKEVEEAIKLLEKAKKKIKE
# B15: GBRAP_177_5010 (protein)
# chain: SRLAEIEAAADDPEALLALVAATDLRELSREELLALLRALARAIAREGPRPELLEAAVRVAVALITDHGVSLAEVVAILIEHADPDTVEEVVERVAERLA
# B16: GBRAP_39_5638 (protein)
# chain: SREEEAEETFDYLEALGAKLLSERGISLDELLEEEYKYAREAFKDDPELLAAIDELYELALKGDDTDKLAAAGAFSLVREGKSKEEVLEAVELLIYYLKS
# B17: GBRAP_160_4650 (protein)
# chain: EERKEKLKERIKELIEEAYEMMKGETHEERIAIARVMGGDIILELDEDEGVSDEAIEEVDKIMDEFVATLEANPDLTDEEIRALLEEMLKKIFEIIDKYT
# B18: GBRAP_9_7158 (protein)
# chain: MDELVAKLREVIEDAFEEIKEVVPEEVKPIVEKLREEAEKRLEELEEDPEATPEELVEEAKRILREFRERMKKEVDEETAKIVDAIVDTAELEIEEIEEE
# B19: GBRAP_39_5717 (protein)
# chain: EEEEEAENIFSYYEAVGAAEMYKRGISLEELFERTLAEARELAADDPELLAALEELEELALKAGDEAKLAATGIMVRLVEGAPREEVLADLKKLIAYLKS
# B20: GBRAP_160_4742 (protein)
# chain: KEELEKLKKEIEEIFKEGIELLKESEKEEALTIVRGIMGDVIMEVMSSEAASDELEEKIAEIADKAIEEVEKNKDAPIEKVIEIVEKAREEILKLIEEEI
# B21: GBRAP_160_4574 (protein)
# chain: SEEMKKLKEEIKEITEEAKEFIEGQSREEQIAIVKVAMGDILLLLDENPLVSDETEDKAAAIGDALIAYIEAHPDLTAEEIKELLEKATEEIIKLIEKEE
# B22: GBRAP_128_3555 (protein)
# chain: STEEVVEEAEELLEKIKESDEEEAREYARELVRLLASVDEESREAIVKVILERLPELTVEQLEILADVFREERPKVDPDVANALAEIEVEALNVALEKEE
# B23: GBRAP_137_3630 (protein)
# chain: ATVEIEVEEYEDVVEITVTLKDAAKAEAVKELVLDVAHEHGALAVSVEVEEDGTLVVTVWVPREKAEAFLEALVRRLQTELGLRVRVRNLDTGEEEEFEP
# B24: GBRAP_128_3422 (protein)
# chain: SRAAAVARARALLEAMKTADDATAAALADELAALFASADLETAEAIAEVIRAEIPKLTAKQLDILADAFRAALPKLTPEKANIAADVIVDLLNEREELEE
# B25: GBRAP_128_3379 (protein)
# chain: MDEEKLERVRELVRRAIESDVEETRELTREVVRLMGTLSPEEREAAAEIVIEALPEFSREKLDAIADTIRELRPELDPLGQELAAEVEVAALNRAEELEE
# B26: GBRAP_52_6373 (protein)
# chain: MEERARELARRILELAEAGDEEGLREEVRRIVEEESDELIAAVLRELRDMILTEPGLDPEALLTAAATLASEVLEAEKGTPETWAALTELLAAALALEQA
# B27: GBRAP_52_5974 (protein)
# chain: MEEEMRKLAKEIVALILAGDEAGARALLEEIAATKTEEEITLLFKELAKLAKTATPEERDAIVEAALLAEDIALAAGFDEAVMDSNLADVVKAAVDAEKA
# B28: GBRAP_184_5132 (protein)
# chain: TLLERAVEAKTAEELIAKARAVVEEAAAAGARLVLSVFAEDLSVEDNIAVIRELGELKAAHPQIEAIIVDLPEVSEEDLDKLIEAADAAGVKLVAAIPDE
# B29: GBRAP_52_6073 (protein)
# chain: MEEKIEKLAEEITEAIKAGDDEKALELLEKAVKELSEEEIKKLLVLTAKKVAKLNEEEHERFVDILDEFEDILIENGISEEDALLIVGDALAALAKEVAK
# Target: GABARAP, O95166
# Sequence (O95166 whole entry, the tested form may be a part): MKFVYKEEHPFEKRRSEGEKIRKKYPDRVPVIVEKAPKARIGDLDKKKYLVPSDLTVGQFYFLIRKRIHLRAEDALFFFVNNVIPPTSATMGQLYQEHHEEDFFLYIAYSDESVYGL
# Assay: median log2 fold change of GCK-ALFA target abundance (FLAG IP / Myc IP barcode read proportion) (log2 ratio); each designed protein is fused to an ALFA-tag nanobody in HEK293 cells to bring the named protein to FLAG-tagged glucokinase (GCK); Myc marks an untargeted standard; higher = target protein stabilised (more abundant)
# Settings: target protein: 3xFLAG-MCP-GCK-ALFA reporter; HEK293 landing pad (RPLP)
# Summary of the method: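 HEK293 landing-pad cells received a recombined binder library fused to the ALFA nanobody and were induced with 2 μg mL^−1 doxycycline, then transfected with a plasmid encoding a FLAG-tagged target and a Myc-tagged standard. Lysates were collected after 48 h for anti-FLAG and anti-Myc immunoprecipitation, and the circular RNA barcodes were reverse transcribed, amplified and sequenced. Target abundance for each binder is the median log2 ratio of FLAG to Myc barcode read proportions. Barcodes had to reach a proportion of at least 10^−7 in both replicates, each binder needed at least 3 barcodes per replicate, a pseudocount of 10^−6 was applied, and the two replicates were pooled.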
row,Binder,median log2 fold change
1,B1,-0.725
2,B2,0.293
3,B3,-0.604
4,B4,-0.452
5,B5,0.0572
6,B6,0.117
7,B7,-0.269
8,B8,0.333
9,B9,-0.658
10,B10,0.234
11,B11,-0.798
12,B12,-0.29
13,B13,0.174
14,B14,-0.061
15,B15,0.0662
16,B16,0.2
17,B17,-0.715
18,B18,0.0143
19,B19,0.239
20,B20,0.15
21,B21,-0.302
22,B22,-0.0585
23,B23,-0.302
24,B24,-0.139
25,B25,0.284
26,B26,-0.998
27,B27,-0.0573
28,B28,0.00161
29,B29,-0.605
